Reference: the supplement of paper PMC7411054
Structures can show the parent of a compound that is named as a salt.

Each compound was assayed on HepG2-GM130-SQSTM1 (assay: phenotypically active (imaging signature differs from DMSO and reproducible) at any of 0.3-9 uM (binary (1 = active, 0 = inactive)); higher = active). Details: treatment time: 24 h.
Method in brief: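 Each of fifteen gene-edited A549, HepG2 and WPMY1 reporter lines, marked with BFP for segmentation and GFP and RFP/FusionRed, was treated in four wells at 0.3, 1, 3 or 9 µM for 24 h prior to live imaging. Normalisation of per-well live-cell features used solvent control wells. Deviation needed ≥3 of 4 wells beyond the 95th percentile of control Euclidean distances, and reproducibility needed a median replicate Pearson correlation above the 95th percentile of non-replicates. Both were required for phenotypic activity.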

Phenotypically active, inactive:
CNCCC(Oc1ccc(C(F)(F)F)cc1)c1ccccc1 (centres undefined) [fluoxetine] 0
COc1cc(OC)c2cc(-c3ccncc3)cnc2c1 [DMPQ dihydrochloride] 0
Cn1cc(CCn2cnc(-c3cnn(C)c3)c2-c2ccc(C#N)cc2)cn1 0
COc1ccc(CCNCc2ccc(OCc3ccc(Cl)nc3)c(OC)c2)cc1OC [SBE 13 hydrochloride] 0
O=C(O)Cc1cccc(OCCCN(Cc2cccc(C(F)(F)F)c2Cl)CC(c2ccccc2)c2ccccc2)c1 [GW 3965 hydrochloride] 0
CCOP(=O)(OCC)C(=Cc1cc(C(C)(C)C)c(O)c(C(C)(C)C)c1)P(=O)(OCC)OCC 0
O=C([C@H](Cc1cccc(C(F)(F)F)c1)NS(=O)(=O)c1cc(F)c2c(c1)CCNC2)N1CCCC1 [(S)-PFI 2 hydrochloride] 0

Phenotypically active, active:
CC/C(=C(\CC)c1ccc(O)c(CN(CC)CC)c1)c1ccc(O)c(CN(CC)CC)c1 1
Cn1cc(C2=C(c3ccc(Cl)cc3Cl)C(=O)NC2=O)c2ccccc21 1
CC(C)COCC(CN(Cc1ccccc1)c1ccccc1)N1CCCC1 (centres undefined) [bepridil] 1
O=C(NOCC1CC1)c1ccc(F)c(F)c1Nc1ccc(I)cc1Cl 1
N#C/C(=C(/N)Sc1ccc(N)cc1)c1ccccc1C(F)(F)F 1
Cc1noc(C)c1Cn1cc(C#N)c2cc(Oc3ccc(NC(=O)[C@@H]4CCCN4)cc3)ccc21 1
CCCS(=O)(=O)Nc1ccc(F)c(C(=O)c2c[nH]c3ncc(Cl)cc23)c1F 1
